Hit rate of the full screen: of about 220,000 compounds, about 370 (0.17%) were called active. The full list was thinned out, with actives kept by preference. Unmarked numbers belong to inactive results.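 How the source made its calls: active means inhibition above the mean inhibition of all tested compounds plus 3 SD, set separately per screening campaign (cut at about 2.9% in these data); inactive means the rest.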
The compounds below were run against Eukaryotic translation initiation factor 2-alpha kinase 3 (Homo sapiens) (UniProt Q9NZJ5) (assay: SEAP translation reporter rise after PERK-DD activation – CHO PERK-DD cells, SEAP luminescence, HTS, PERK inhibitor project, primary screen (AID 1416;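 further: PERK kinase domain activated by AP20187 dimerizer at 100 nM; 0% = DMSO with dimerizer and 100% = rapamycin at 8.4 µM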)). Conditions: CHO PERK-DD fusion, at 5.6 µM, stronger effect = higher value.
Eukaryotic translation initiation factor 2-alpha kinase 3 (Homo sapiens), sequence (Q9NZJ5 whole entry, looked up, the tested form may be a part): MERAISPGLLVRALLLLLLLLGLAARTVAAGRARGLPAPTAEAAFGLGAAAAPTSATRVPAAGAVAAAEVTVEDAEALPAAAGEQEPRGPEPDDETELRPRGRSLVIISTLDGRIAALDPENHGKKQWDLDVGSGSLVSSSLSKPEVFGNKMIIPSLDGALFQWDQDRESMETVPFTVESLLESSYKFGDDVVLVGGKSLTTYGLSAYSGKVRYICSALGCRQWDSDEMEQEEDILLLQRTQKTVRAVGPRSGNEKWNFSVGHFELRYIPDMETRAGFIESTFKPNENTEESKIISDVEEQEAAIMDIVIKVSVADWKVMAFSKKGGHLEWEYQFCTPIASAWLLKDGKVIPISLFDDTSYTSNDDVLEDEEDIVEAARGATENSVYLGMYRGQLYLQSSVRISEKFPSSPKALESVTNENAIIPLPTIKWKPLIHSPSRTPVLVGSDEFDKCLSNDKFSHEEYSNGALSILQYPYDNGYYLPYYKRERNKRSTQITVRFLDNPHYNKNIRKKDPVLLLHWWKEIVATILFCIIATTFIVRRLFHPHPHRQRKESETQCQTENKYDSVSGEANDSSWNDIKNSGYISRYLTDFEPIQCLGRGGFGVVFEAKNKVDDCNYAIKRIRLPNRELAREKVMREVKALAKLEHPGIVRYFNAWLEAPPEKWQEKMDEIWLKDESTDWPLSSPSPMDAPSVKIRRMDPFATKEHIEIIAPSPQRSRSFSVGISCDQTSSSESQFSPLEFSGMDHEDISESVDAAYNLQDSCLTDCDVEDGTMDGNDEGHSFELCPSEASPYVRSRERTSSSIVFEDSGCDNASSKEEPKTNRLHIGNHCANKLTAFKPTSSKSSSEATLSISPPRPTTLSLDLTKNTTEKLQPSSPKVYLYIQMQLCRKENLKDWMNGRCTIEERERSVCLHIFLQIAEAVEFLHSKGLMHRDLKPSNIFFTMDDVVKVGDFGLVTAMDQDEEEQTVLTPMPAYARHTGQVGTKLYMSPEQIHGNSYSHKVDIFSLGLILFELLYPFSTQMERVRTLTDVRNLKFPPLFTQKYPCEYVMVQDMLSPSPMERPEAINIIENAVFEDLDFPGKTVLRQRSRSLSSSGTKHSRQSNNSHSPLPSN
Compound `CCOc1cnc(C(=O)NNC(=O)c2ccccc2Br)o1` has an inhibition of 1.53%. With `Cc1cc(NC(=O)CCC(=O)N(CC(=O)NCC2CCCO2)c2ccccc2C)no1` (stereo not drawn) the inhibition was 0.7%. In the case of `CC(=O)NC1=NN(C(C)=O)C(C)(c2ccc(C)cc2)S1` (stereo not drawn), the inhibition is reported as 0.26%. For `CCC(C)NCCOCCOc1ccc(Br)cc1C` (stereo not drawn), the inhibition was -0.24%. `CN(C)C(=O)c1cc(Br)ccc1Cl` gave an inhibition of 2.54%. Compound `CSc1sc(C(=O)NC(=O)NCc2cccnc2)c(C)c1-c1ccon1` has an inhibition of -0.78%. `O=C(Nc1ccccc1)O/N=C1/CCCc2occc21` showed an inhibition of 0.48%. `NC(=O)c1ccc(N2CCOCC2)nc1` was tested, and the inhibition was 2.55%. In the case of `Cc1cc(Cl)ccc1OCCCC(=O)NCc1ccccn1`, the inhibition is reported as 0.34%. For `COc1ccc(-n2c(C)nn(CC3CC3)c2=O)cc1`, the inhibition was 0.52%. `Cc1ccoc1C(=O)Nc1cccc(Oc2ccccc2)c1` showed an inhibition of -1%. Work on `COc1ccc(-c2csc(NC(=O)COC(=O)c3ccc(Br)o3)n2)cc1` yielded an inhibition of 0.82%. With `CCOC(=O)c1ccc(NC(=O)c2cc(=O)[nH]c3ccccc23)cc1` the inhibition was 0.84%. For `O=C(Nc1cccnc1)c1cc([N+](=O)[O-])ccc1Cl`, the inhibition was 1.12%. For `CCOCCCNC(=O)Cc1cc(=O)[nH]c(=O)[nH]1`, the inhibition was 3.08% (active). Compound `O=C(NNC(=O)C1CCN(c2ncccn2)CC1)c1ccccc1` has an inhibition of 1.78%. Work on `CN(C)S(=O)(=O)c1cccc(NC(=S)NCc2ccc3c(c2)OCO3)c1` yielded an inhibition of -0.05%. Compound `CCOC(=O)c1ccc(COC(=O)CCc2nc(-c3ccccc3)c(-c3ccccc3)o2)cc1` has an inhibition of -0.32%. Work on `CN(Cc1ccccn1)Cc1nc(-c2ccc(Cl)cc2)no1` yielded an inhibition of 0.32%. `CCN1CCN(C(=O)CCN2C(=O)c3ccccc3C2=O)CC1` gave an inhibition of 1.42%. Work on `CC(=O)c1ccc(NC(=O)CSC(=S)N2CCCC2)cc1` yielded an inhibition of -0.15%. Compound `C[C@H](NC(=O)NCCc1ccccc1)C(=O)O` has an inhibition of 1.63%. `COCc1c(C(=O)OCc2c(C)noc2C)oc2ccccc12` showed an inhibition of 1.59%. With `COc1cccc(C2SCC(=O)N2c2cccc(C)c2)c1OC` (stereo not drawn) the inhibition was 0.28%. `N#Cc1c(NC(=O)c2ccc(N3CCOCC3)c([N+](=O)[O-])c2)sc2c1CCCC2` showed an inhibition of 0.19%. Work on `CSCC[C@H](NC(=O)NCCc1ccc(F)cc1)C(=O)O` yielded an inhibition of 0.4%. `COC(=O)[C@H](C)NC(=O)Nc1ccc(OC(F)(F)F)cc1` was tested, and the inhibition was -0.1%. In the case of `C=CCSc1nc(N)cc(=O)[nH]1`, the inhibition is reported as 2.99% (active).
